From PubChem BioAssay

Target: Torsin-1A (Homo sapiens) (UniProt O14656)
Test: torsin A mutant lysate binding on microarrays – cell lysate, small-molecule microarray, COS7 lysate, 635/667 nm fluorescence, primary screen (AID 1150);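 note: score pools 667 nm emission and signal to noise measuring lysate protein binding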
Settings: COS7 hTOR1A mutant lysate, 635 nm fluorescence, higher = more signal

Chain of Torsin-1A (Homo sapiens) (O14656 whole entry, looked up): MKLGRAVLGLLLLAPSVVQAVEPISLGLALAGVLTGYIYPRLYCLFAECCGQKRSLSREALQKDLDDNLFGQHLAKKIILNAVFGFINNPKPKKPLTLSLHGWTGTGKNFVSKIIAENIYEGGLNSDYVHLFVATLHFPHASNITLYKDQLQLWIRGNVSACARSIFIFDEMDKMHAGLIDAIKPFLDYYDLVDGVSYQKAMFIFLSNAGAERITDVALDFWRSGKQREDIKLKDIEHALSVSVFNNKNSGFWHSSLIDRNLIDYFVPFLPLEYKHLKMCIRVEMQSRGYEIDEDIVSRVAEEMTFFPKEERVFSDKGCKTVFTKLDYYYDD

SMILES | composite z-score
CC1CC/C=C\[C@H]2OC34C=CCN(c5ccc(Cl)cc5)C(=O)[C@H]3N(CCCCCCO)C(=O)[C@]4(C)C2C(=O)O1 (some centres not stated) | -1.7
O=C1C2C=CC(C(O)c3c(F)cccc3Cl)N(Nc3ccc([N+](=O)[O-])cc3)C2C(=O)N1c1ccccc1 (configuration not stated) | 1.03
[N-]=[N+]=Nc1ccccc1[C@@H]1OC(c2ccc(OCCCO)cc2)=N[C@]1(CCS(=O)(=O)c1ccccc1)C(=O)NCC(O)CO (some centres not stated) | 1.61
C=CC[C@@]1(C(=O)OC)N=C(c2ccc(OCCCO)cc2)O[C@@H]1c1ccccc1N=[N+]=[N-] | 0.672
COC(=O)[C@@]1(Cc2ccc(OC)cc2)[C@H]2c3cc(C(=O)N4CCCC4)n(CCn4cc([N+](=O)[O-])nc4C)c3C[C@H]2CN1C(=O)c1ccccc1 | 1.75
CN1C(=O)C2C(C3CC3)C=C3CN(Cc4cccc(Cl)c4)[C@@H]([C@@H](O)Cc4ccccc4)C3C2C1=O (some centres not stated) | 0.342
COc1ccccc1CN1C(=O)c2ccccc2[C@](Cc2ccccc2I)(C(=O)NCC(C)C)[C@@H]1c1ccc(CO)cc1 | -0.61
